# Screening results deposited in PubChem BioAssay by The Scripps Research Institute Molecular Screening Center.
# M4 ag = agonists of human muscarinic M4 receptor (CHRM4); 360,000 compounds, 0.14% hits; P08173; CHO-K1 hM4/Gqi5, Fluo-8 calcium fluorescence; vehicle 0%, full acetylcholine response 100%; AID 624127; activation, % at 3 µM;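 active means activation above the run mean over all test wells plus 3 SD, cut at about 32% in these data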;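 further: peak over basal fluorescence ratio per well then scaled between controls; 0% = DMSO wells and 100% = acetylcholine at EC100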
# Target sequence (P08173 whole entry, looked up): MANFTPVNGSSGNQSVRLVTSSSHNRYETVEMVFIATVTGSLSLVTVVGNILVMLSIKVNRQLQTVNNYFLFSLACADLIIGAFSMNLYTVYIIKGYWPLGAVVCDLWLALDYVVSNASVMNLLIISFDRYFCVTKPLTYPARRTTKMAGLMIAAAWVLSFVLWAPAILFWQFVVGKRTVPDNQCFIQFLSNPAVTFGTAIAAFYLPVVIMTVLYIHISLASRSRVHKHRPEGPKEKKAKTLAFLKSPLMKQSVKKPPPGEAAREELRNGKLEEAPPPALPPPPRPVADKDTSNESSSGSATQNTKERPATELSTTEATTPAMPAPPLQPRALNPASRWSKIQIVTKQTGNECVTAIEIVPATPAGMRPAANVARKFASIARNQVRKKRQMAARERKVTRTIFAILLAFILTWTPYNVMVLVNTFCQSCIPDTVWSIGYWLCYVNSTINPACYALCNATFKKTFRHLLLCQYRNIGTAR
# CHO-K1 Ca antag = M1 antagonist counterscreen hit in parental CHO-K1 cells | 360,000 compounds, 0.6% hits | ATP-induced calcium, Fluo-8 fluorescence | inhibition, % at 3 µM | AID 602250;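 active means inhibition above a per-plate cutoff, the plate's mean sample inhibition plus 3 SD, cut at about 24% in these data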;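 further: 0% = DMSO plus EC80 ATP and 100% = DMSO alone without ATP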
# CHO-K1 Ca ag = nonselective activator or artifact in parental CHO-K1 cells. Fluo-8 calcium fluorescence; scaled to maximal ATP response, vehicle zero. activation, % at 3 µM. 360,000 compounds, 0.48% hits. AID 602248; in the data active means activation above about 15%;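 further: untransfected CHO-K1 host cells lacking M1 receptor as counterscreen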
# M4 PAM = positive allosteric modulators of human muscarinic M4 receptor; P08173; 360,000 compounds, 0.4% hits; activation, % at 3 µM; CHO-K1 hM4/Gqi5, Fluo-8 calcium fluorescence, ACh EC20; 0% = ACh EC20, 100% = maximal ACh;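 active means activation above its plate's cutoff, the mean activation of sample wells plus 3 SD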
# M1 PAM parental = M1 PAM counterscreen hit in parental CHO-K1 cells; ATP EC20, Fluo-8 calcium fluorescence; 0% at ATP EC20, 100% at ATP max; activation, % at 3 µM; 360,000 compounds, 0.02% hits; AID 602247;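 active means activation above the run cutoff, the mean activation of all test compounds plus 3 SD, cut at about 40% in these data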;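 further: peak over basal fluorescence ratio in a 140 s read after ATP addition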
# M4 antag = antagonists of human muscarinic M4 receptor (CHRM4); P08173; CHO-hM4 cells, ACh EC80, Fluo-8 calcium fluorescence; inhibition, % at 3 µM; 360,000 compounds, 0.73% hits; AID 624125;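 active means inhibition above its plate's cutoff, the mean inhibition of sample wells plus 3 SD, cut at about 27% in these data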;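 further: 0% = acetylcholine EC80 with DMSO and 100% = DMSO without agonist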
# Numbers without * were called inactive. An excerpt weighted towards active compounds, which were near 2% of everything screened.
SMILES,M4 ag,CHO-K1 Ca antag,CHO-K1 Ca ag,M4 PAM,M1 PAM parental,M4 antag
Cn1c(/C(C#N)=C(\O)c2ccc(Cl)s2)nc2ccccc21,-1,-6,0,-2,-4,0
Cc1ccccc1S(=O)(=O)Cc1ccc(C(=O)N2CCN(c3cccc(C)c3C)CC2)o1,15,26*,7,-17,4,34*
COc1cc(C(=S)N2CCOCC2)ccc1OC(=O)c1ccc(Br)cc1,11,28*,12,-10,7,1
CN1/C(=C\C(=O)c2ccco2)C(C)(C)c2ccccc21,10,39*,14,-20,1,37*
COc1ccc(OC)c(NC(=O)c2cccc(S(=O)(=O)N(Cc3ccccc3)c3ccccc3OC)c2)c1,0,-7,0,-1,22,-3
CCCS(=O)(=O)NC(=O)C1(C)CCN(C(=O)c2ccccc2Br)C1 (stereo not drawn),1,1,0,8,15,-7
CCCc1nc2c3ccccc3ccn2c1Cc1cccc(F)c1,-1,-20,1,-17,15,57*
Cc1cnn(-c2cc(Oc3ccccc3)ncn2)c1,0,25*,0,2,-8,1
CC(=O)Nc1ccc(CN2CCN(C3CCCC3)C(CCO)C2)cc1 (stereo not drawn),0,-14,0,-24,16,35*
CC1(C)CC(=O)C(=Cc2cn(CCC#N)nc2-c2ccc(F)cc2)C(=O)C1,0,-2,0,18,5,-8
Cc1nnc(SCC(=O)N2CCN(c3ccccc3)CC2)n1C1CC1,0,1,0,-2,-2,6
O=C(NC(c1ccc(-c2ccccc2)cc1)c1cnccn1)C1CCN(Cc2ccc(Cl)c(Cl)c2)CC1 (stereo not drawn),2,-1,1,3,4,-3
CCO[C@H]1OC(C(=O)NCc2nc3ccccc3[nH]2)=C[C@@H](C2CC2)[C@@H]1CCCO,1,-3,0,24*,-16,-8
Cc1cc(C)n2nc(C)c(-c3ccccc3)c2n1,-1,11,0,17,-27,-6
COc1ccccc1C(=O)Nc1ccnn1C1CCN(C(=O)c2ccoc2)CC1,5,-9,2,1,29,-6
CC1(C)Cc2cccc(OC(=O)NCCc3ccc(F)cc3)c2O1,0,-4,0,-1,-5,3
Cc1ccc(NC(=O)CCCCCNS(=O)(=O)c2ccc(C)cc2)cc1,0,-10,0,-1,20,7
COc1ccc(COCC(O)CN2CCC(C(N)=O)CC2)cc1OC (stereo not drawn),0,10,19*,-3,17,5
CCOC(=O)c1c(C)[nH]c(C(=O)COC(=O)c2ccc(N3CCCC3=O)cc2)c1C,1,27*,0,-5,-7,-1
Cc1ccc(NC(=O)COc2ccc(Cl)cc2Cl)cc1S(=O)(=O)N1CCOCC1,14,-2,3,-3,11,-9
Cc1c(C(=O)N2CCCCCC2)oc2ccccc12,-1,-14,0,8,22,-1
Cc1ccc(-n2ncc(C(=O)Nc3cc(Cl)ccc3Cl)c2C2CCNCC2)cc1,2,-11,0,-2,5,-5
CCCCn1c(N)c(N(CCC(C)C)C(=O)C2CC(=O)N(Cc3ccc(C)cc3)C2)c(=O)[nH]c1=O (stereo not drawn),1,5,0,28*,10,-11
Cc1ccc(/C=N/NC(=O)c2nnn(-c3nonc3N)c2-c2cccs2)cc1,10,1,33*,10,30,-1
CC(=O)Nc1ccc(C(=O)Nc2cccc(S(=O)(=O)N(C)c3ccccc3)c2)cc1,17,-10,8,-5,1,7
SMILES,M4 ag,CHO-K1 Ca antag,CHO-K1 Ca ag,M4 PAM,M1 PAM parental,M4 antag
Cc1ccc(N(C(=O)c2snc(C(N)=O)c2N)C(C(=O)NCC2CCCO2)c2ccc3ncccc3c2)cc1 (stereo not drawn),16,-5,5,-7,11,5
Cn1cc(/C=C/C(=O)N2CCCC(C(=O)c3cccc(C(F)(F)F)c3)C2)cn1 (stereo not drawn),2,7,1,6,6,-7
CC1CCN(c2c(NCC3CCC(C(=O)NC4CCCCCC4)CC3)c(=O)c2=O)CC1 (stereo not drawn),1,-8,0,15,9,31*
COc1ccccc1-n1cnc2cc(NCc3ccccn3)ccc21,0,-15,0,-15,11,42*
O=C(O)c1ccc(N(c2ccccc2)c2ccccc2)cc1,1,-7,1,7,23,2
C=CCN(C)CC/C=C1\c2ccccc2CSc2ccccc21,3,-2,1,-17,13,52*
COc1ccc(NC(=O)CCN2CCN(S(=O)(=O)c3cc(Cl)ccc3OC)CC2)cc1,5,-26,4,-2,62*,9
CC(C)C(O)(CC#CCN1CCCC1)c1ccccc1 (stereo not drawn),1,-8,2,-26,17,49*
CC(C)N(C(=O)CN(C#N)c1nc(N(C)C)nc(N(C)C)n1)c1ccccc1,0,4,0,42*,4,-1
Cc1nn(C2CCS(=O)(=O)C2)c2nc(C3CC3)cc(C(=O)Nc3ccc(C(N)=O)cc3)c12 (stereo not drawn),1,9,0,7,12,0
CCn1c(NCc2ccccn2)nc2c1c(=O)n(C)c(=O)n2C,2,8,0,40*,12,-12
COc1ccc(NC(=O)c2cc([N+](=O)[O-])ccc2N2CCN(C)CC2)cc1,11,4,3,-3,10,7
COc1ccccc1NC(=O)c1cc2cc(Br)ccc2cc1O,33*,29*,15*,-19,-9,28*
COc1cccc(CNCCNC(=O)c2nonc2N)c1,0,-10,1,1,17,-19
Cc1cc(=O)n(-c2ccc3ccccc3n2)[nH]1,0,6,0,34*,-1,19
COc1ccc(OCc2n[nH]c(=S)n2Cc2ccco2)cc1,1,-14,3,-9,14,-3
CCN(CC)c1ccc2cc(-c3nc4ccccc4n3C)c(=O)oc2c1,20,8,5,1,-16,7
C[C@@H]1CN([C@H](C)CO)C(=O)c2cc(C#Cc3ccccc3F)cnc2O[C@@H]1CN(C)S(=O)(=O)c1ccccc1F,-1,25*,0,4,-11,-13
O=C(C1CC1)N1CCN(c2nc3ccccc3s2)CC1,5,-9,2,-2,4,0
Cc1cc(NCc2ccccc2)nc(N2CCOCC2)n1,3,-11,1,7,15,3
COc1ccc(COC(=O)C2=C(C)NC(=O)NC2c2ccc(OC)c(OC)c2)cc1 (stereo not drawn),2,24*,0,3,-3,-5
